In the library only some 5.8% were active in any assay of this set; here they are far more common.
KB-V1 MDR tox = kills drug-selected multidrug resistant KB-V1 cells; Potency, µM (doses to about 46.1 µM), most hits filed as cytotoxic; actives 3.4% (n = 400,000); KB-V1 MDR cells viability, CellTiter-Glo, 72 h; AID 1347076; also: % is scaled to controls: 0 for no effect and ±100 for the full control effect; nearly all actives have a fitted effect of over 60% in size
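Potencies derive from concentration-effect curves fitted to normalized luminescence (CellTiter-Glo) of KB-V1 cells treated for 72 h at 37 degrees C in phenol-red-free DMEM containing 10% FBS.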
SW480 rereplic = DNA re-replication induction in SW480 cells; SW480 DNA re-replication, Hoechst DNA content imaging, 48 h; AID 624297; Potency, µM (highest dose often 46.1 µM), for the others: top-dose re-replication activation, most hits filed as activators; actives 1.8% (n = 340,000); also: % of control where 0% means no effect; nearly all actives have a fitted effect of over 55% in size
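Hoechst fluorescence of nuclei (405 nm excitation, 500-530 nm emission) measured by plate-scanning imager after 48 hr compound exposure at 37 C; re-replication scored as increased number of nuclei with elevated intensity.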
MCF10A rerep = DNA re-replication induction in MCF 10a cells. MCF 10A DNA re-replication, Hoechst nuclear intensity, 48 h. actives 2.9% (n = 350,000). Potency, µM (series often up to 46.1 µM), for the others: at the highest dose activity, positive = re-replication, usual class: activators. AID 624296; also: % of control where 0% means no effect; nearly all actives have a fitted effect of over 50% in size
PINK1 expr mod = modulators of PINK1 expression; AID 624263; Potency, µM (titrated, usually from 76.6 µM), for the others: top-dose activation (PINK1 increase), hits mostly activators; actives 0.2% (n = 410,000); PINK1 immunofluorescence, high-content cytometry, 24 h; active = well fitted activation curve with a large enough effect; inconclusive = small, poorly fitted or top-dose-only effect; cell line not stated here; also: % of control where 0% means no effect; nearly all actives have a fitted effect of over 65% in size
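Measures PINK1 amount and localization on or inside mitochondria by immunofluorescence. Stable cells get compounds at 5 concentrations for 24 hours before fixation and staining; CCCP controls included.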
KB-3-1 tox = KB-3-1 parental cell cytotoxicity; KB-3-1 viability, CellTiter-Glo ATP luminescence, 72 h; Potency, µM (top dose mostly 46.1 µM), most hits filed as cytotoxic; actives 1.4% (n = 400,000); also: % is scaled to controls: 0 for no effect and ±100 for the full control effect; nearly all actives have a fitted effect of over 60% in size
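Using CellTiter-Glo luminescence, growth of non-resistant KB-3-1 adenocarcinoma cells is assessed 72 h after pin-tool compound addition at 37 °C. Normalized responses across the concentration series yield fitted curves.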
12-LOX inh = inhibitors of human 12S-lipoxygenase ALOX12. P18054. purified 12hLO, xylenol orange hydroperoxide absorbance. Potency, µM (titrated, usually from 108 µM), inactives show top-dose activity change, negative = inhibition, most hits filed as inhibitors. actives 1.1% (n = 580,000). AID 1671190; also: % is scaled to controls: 0 for no effect and ±100 for the full control effect
Target sequence (P18054 whole entry, looked up): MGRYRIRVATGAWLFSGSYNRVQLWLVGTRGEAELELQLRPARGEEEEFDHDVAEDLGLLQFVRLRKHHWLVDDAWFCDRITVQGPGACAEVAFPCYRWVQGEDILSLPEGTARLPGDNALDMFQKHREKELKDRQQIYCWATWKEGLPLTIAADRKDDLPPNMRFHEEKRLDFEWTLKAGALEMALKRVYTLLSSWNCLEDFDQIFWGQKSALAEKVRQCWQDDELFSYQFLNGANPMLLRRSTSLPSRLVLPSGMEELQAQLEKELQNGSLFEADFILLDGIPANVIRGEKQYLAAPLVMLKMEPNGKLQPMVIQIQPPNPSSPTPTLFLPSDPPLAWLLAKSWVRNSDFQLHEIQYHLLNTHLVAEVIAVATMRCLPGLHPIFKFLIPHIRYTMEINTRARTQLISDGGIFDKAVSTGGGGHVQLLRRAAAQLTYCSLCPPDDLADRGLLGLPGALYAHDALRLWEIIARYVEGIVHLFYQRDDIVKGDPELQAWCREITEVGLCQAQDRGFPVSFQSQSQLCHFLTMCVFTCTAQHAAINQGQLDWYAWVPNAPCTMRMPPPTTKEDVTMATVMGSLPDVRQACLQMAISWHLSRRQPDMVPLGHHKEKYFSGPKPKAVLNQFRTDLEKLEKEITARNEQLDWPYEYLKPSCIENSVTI
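Purified human 12hLO (150 nM final) in 25 mM Hepes, 0.01% Triton X-100, pH 7.0 was preincubated 15 min at room temperature with compound. Then 40 uM arachidonic acid was added, 30 min. Hydroperoxide was read by Fe-XO absorbance ratio 573/405 nm.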
Active calls of the source: *; i = inactive; ? = inconclusive; . = not tested or not shown; [ ] = dose if it differs, or a comment. Unless noted, calls follow the shape of the dose curve; as a rule, active = well fitted curve in the direction sought with a large enough effect; inconclusive = small, poorly fitted or top-dose-only effect, or another doubt; inactive = no such curve, though single readings can be large; an effect the other way counts as inactive or inconclusive. Potency is read from the fitted curve at half-maximal effect.

SMILES	KB-V1 MDR tox	SW480 rereplic	MCF10A rerep	PINK1 expr mod	KB-3-1 tox	12-LOX inh
CC1(C)CC(NC(=O)c2coc(=O)c(Br)c2)CC(C)(C)N1	i	?	18µM*	3%	16µM*	75%
Cc1nc(OCC(=O)c2ccc(Cl)cc2)c(C#N)c2c1COC(C)(C)C2	i	21µM*	4.6µM*	5%	i	0%
CCOC(=O)c1c(C)[nH]c(C(=O)OCC(=O)Nc2sccc2C(N)=O)c1C	?	?	21µM*	-1%	i	?
N#Cc1ccc(COC(=O)c2cc(-c3ccccc3)c(N3CCOCC3)s2)cc1	.	.	.	.	.	7%
O=C(COc1ccc(Cl)cc1Cl)N1CCCN(C(=O)COc2ccc(Cl)cc2Cl)CC1	8.2µM*	?	?	-1%	?	?
O=C(NC1CCCCCC1)c1ccc(S(=O)(=O)NCc2ccco2)cc1	21µM*	-3%	5%	10%[38.3 µM]	i	0%
Cc1ccccc1Cn1cc(S(=O)(=O)CC(=O)Nc2nccs2)c2ccccc21	16µM*	0%	-25%	.	?	14%
CC(=O)Nc1nonc1NC(=O)CSc1nc2ccccc2o1	i	21µM*	-3%	2%[38.3 µM]	i	-16%
CCc1nnc(NC(=O)C(NS(=O)(=O)c2ccc3c(c2)OCCO3)C(C)C)s1 (centres undefined)	i	-4%	0%	8%	i	35µM*
Fc1ccc(N2CCN(c3ncnc4c3nnn4Cc3ccccc3Cl)CC2)cc1	i	-2%[9.22 µM]	?	2%	?	0%
CC(=O)NC1C(=O)N(CCOc2cccc(C)c2)c2ccc(C)cc21 (centres undefined)	.	.	.	.	.	50%
Fc1cccc(Nc2nc(N3CCOCC3)nc(N3CCOCC3)n2)c1	i	?	23µM*	-1%	?	1%
O=C(CSC(=S)N1CCCC1)N(Cc1nnc(-c2ccccc2Cl)o1)C1CC1	4.6µM*	-5%	0%	0%	i	17%
COc1ccc(S(=O)(=O)N2CCCCCC2)cc1C(=O)N(C)CC(=O)Nc1ccc(Cl)c(Cl)c1	i	-24%	-13%	6%	i	-26%
COC(=O)Cn1cc(/C=N/NC(=O)c2ccc(C#N)cc2F)c2ccccc21	i	26%	-12%	11µM*	i	13%
O=C(Nc1cccnc1Cl)c1cc2c(s1)-c1ccccc1OC2	i	134%	18µM*	10%	i	-28%
O=C(/C=C/c1ccc(Br)o1)NC(c1ccccc1)c1ccccc1	23µM*	14%	1%	8%	i	?
CC(C)(C)c1nc(C(=O)NCCc2ccc(Cl)cc2)n2ccncc12	.	.	.	.	.	1%[6.33 µM]
CCNc1c(NC(=O)c2cccc(OC)c2)c(=O)oc2ccccc12	.	.	.	.	.	-4%
CC1CN(Cc2nc3c(c(=O)[nH]c(=O)n3C)n2CCCc2ccccc2)CC(C)O1 (centres undefined)	3.3µM*	-11%	2%	-1%	i	6%
COc1cc(C)c(NC(=O)C(C)Oc2ccc(F)cc2)cc1OC (centres undefined)	.	.	.	.	.	-17%
O=C(COc1ccc(-c2nnc3n2CCCC3)cc1)Nc1cccc(F)c1	.	.	.	.	.	-4%
N#Cc1c(NC(=O)CCN2C(=O)c3ccccc3C2=O)oc(-c2ccccc2)c1-c1ccccc1	i	-15%	2%	0%	i	11%
CC1CCN(CCc2nc3cc(NC(=O)COc4ccc([N+](=O)[O-])cc4)ccc3n2C)CC1	i	21µM*	?	-1%	?	14%
COc1ccc(-c2csc(/C(C#N)=C/Nc3ccc4c(c3)OCCO4)n2)cc1	i	2.3µM*	2.1µM*	5%	i	-17%
SMILES	KB-V1 MDR tox	SW480 rereplic	MCF10A rerep	PINK1 expr mod	KB-3-1 tox	12-LOX inh
CCN(CC)CCCNC(=O)CNc1nc(Cl)nc2nc[nH]c12	.	.	.	.	.	-15%
Cn1c(=S)oc2ccccc21	i	-1%	?	2%	i	242%
CCOC(=O)N1CCN(S(=O)(=O)c2ccc(F)c(C(=O)Nc3ccc(C(C)C)cc3)c2)CC1	6.5µM*	8%	18%	6%	i	-1%
CC1=C(C(N)=O)C(c2cccnc2)n2nc(SCc3ccccc3F)nc2N1 (centres undefined)	.	.	.	.	.	13%
COc1ccc(CNC(=O)N2CCC(Cc3ncc(C)n3C(C)C)C2)cc1 (centres undefined)	.	.	.	.	.	11%
O=C(c1ccc2c(c1)OCCO2)C1CCN(S(=O)(=O)c2ccccc2F)CC1	23µM*	0%	1%	3%[38.3 µM]	i	4%
CCN1CCN(S(=O)(=O)c2ccc(S(=O)(=O)NC3CC3)cc2)CC1	i	?	0%	1%	i	?
Cc1ccccc1N(C)C1CN(C(=O)c2ccc3c(c2)OCO3)C1	.	.	.	.	.	1%[6.33 µM]
O=C(Cc1noc(C(=O)NC2CC2)n1)Nc1cccc2ncccc12	.	.	.	.	.	28%
CC(=O)N(Cc1ccc(Br)cc1)c1ccccc1C(=O)O	i	2.6µM*	-2%	-1%	i	-1%
CNC(=O)c1ccc(-c2nc(CN3CCN(C(=O)Nc4ccccc4Cl)CC3)c(C)o2)cc1	.	.	.	.	.	6%
Cc1cc(NC(c2cccnc2)c2ccc3cccnc3c2O)no1 (centres undefined)	?	1.5µM*	10µM*	1%	?	-8%
CC(C)(C)C(=O)CSc1nnc(COc2ccccc2Cl)n1C1CC1	.	.	.	.	.	52%
CC(C)[C@H](NC(=O)C1CCCC1)c1nc2ccccc2[nH]1	i	?	9.2µM*	-2%	i	-1%
Cc1ccc(-n2c(C)cc(/C=C3/SC(=O)N(CC(=O)N4CCOCC4)C3=O)c2C)nc1	i	18µM*	2%	10%	i	.
O=C1NC[C@H](CCCCN2C[C@H](Cc3ccc(O)cc3)N(CC3CCCCC3)C(=O)C2=O)N(CC2CCCCC2)C1=O	?	.	.	0%	i	45µM*
Cc1ccc2oc(C(=O)N3CCN(c4cccc(Cl)c4)CC3)cc(=O)c2c1	.	.	.	.	.	-25%
CSc1cccc(NC(=O)CCCOc2ccc(Cl)cc2Cl)c1	i	1%	-1%	-1%	i	0%
Cc1ccc(C)c(Cn2c(=O)n(CCCC(=O)NCc3ccco3)c(=O)c3sccc32)c1	?	?	13µM*	2%	5.8µM*	21%
